Compound activity as filed in PubChem BioAssay.
Sampled rows, rich in hits. Any-hit rate of the full collection: about 10%.
ALDH1A1 inh – qHTS Assay for Inhibitors of Aldehyde Dehydrogenase 1 (ALDH1A1); 220,000 compounds, 7.3% hits; AID 1030, 2008; Potency, µM (doses to about 75.3 µM), for inactives: top-dose activity, negative = inhibition, hits mostly inhibitors; Purified ALDH1A1, NADH fluorescence, propionaldehyde substrate; Aldehyde dehydrogenase 1A1 (Homo sapiens), P00352; active = well fitted inhibition curve with a large enough effect, not every such curve was filed as active; inconclusive = small, poorly fitted or top-dose-only effect, or another doubt; inactive = no such curve, though single readings can be large or run the other way;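 also: potency is read from the fitted curve at half-maximal effect; plate controls were no enzyme wells and a reference inhibitor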
GLA spleen mod – qHTS Assay for Inhibitors and Activators of Human alpha-Galactosidase From Spleen Homogenate; human spleen homogenate, 4MU-alpha-Gal fluorescence, 40 min; Potency, µM (titrated, usually from 80 µM), for inactives: top-dose activity change, negative = inhibition, most hits filed as inhibitors; 240,000 compounds, 0.008% hits; AID 2107, 2009;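 also: potency is read from the fitted curve at half-maximal effect; 0% = enzyme with vehicle and -100% = no enzyme basal signal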
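Fluorogenic readout (Ex 365/Em 440 nm) of 4-methylumbelliferone released from 1 mM 4-MU-alpha-galactoside by spleen homogenate, 40 min at 37C, pH 5.0. Data normalized to no-enzyme and enzyme controls; Hill-equation AC50 from compound titrations.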
HPGD block – qHTS Assay for Inhibitors of HPGD (15-Hydroxyprostaglandin Dehydrogenase) | 15-hydroxyprostaglandin dehydrogenase [NAD(+)] (Homo sapiens), P15428 | purified HPGD, NADH fluorescence kinetic, PGE2 substrate | Potency, µM, inactives show top-dose activity change, negative = inhibition, most hits filed as inhibitors | 150,000 compounds, 4.3% hits | AID 894, 2007; active = well fitted inhibition curve with a large enough effect, not every such curve was filed as active; inconclusive = small, poorly fitted or top-dose-only effect, or another doubt; inactive = no such curve, though single readings can be large or run the other way; also: potency is read from the fitted curve at half-maximal effect
Target sequence (P15428 whole entry, looked up): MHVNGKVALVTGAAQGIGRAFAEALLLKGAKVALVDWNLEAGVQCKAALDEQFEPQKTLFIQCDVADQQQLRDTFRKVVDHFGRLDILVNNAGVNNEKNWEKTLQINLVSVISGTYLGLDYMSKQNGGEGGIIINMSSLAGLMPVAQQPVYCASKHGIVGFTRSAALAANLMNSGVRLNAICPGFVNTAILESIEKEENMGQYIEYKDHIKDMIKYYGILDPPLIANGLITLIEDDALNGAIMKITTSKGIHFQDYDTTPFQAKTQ
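20 nM HPGD preincubated 15 min at room temperature with compound in 50 mM Tris-HCl pH 8, 0.01% Tween 20. Started with 1 mM NAD+ and 30 uM prostaglandin E2; NADH fluorescence (360/450 nm) read 5 times over 30-s intervals, last minus first.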
PNC inhibitor – High Content Assay for Compounds that inhibit the Assembly of the Perinucleolar Compartment | 140,000 compounds, 3.1% hits | AID 2417, 2010 | activity change (PNC), negative = inhibition, % at 10 µM | PC3M PTB-GFP, PNC prevalence imaging, 16 h; hits give low values;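 active = readout at or below -70, meaning at least 70% loss of cells showing the perinucleolar compartment, a nuclear body marking cancer cells; inconclusive = readout between -30 and a set limit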;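 also: plate controls were DMSO wells for no effect and camptothecin positive control wells for full effect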
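PC3M cells stably expressing PTB-GFP, 750–1000 cells/well, treated 16 h at 37 °C with compound (23 nl of library stock), in duplicate. After paraformaldehyde fixation and Hoechst stain, imaged at 20x; PNC prevalence scored by image analysis.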
GLA inh pH 4.5 – qHTS Assay for Inhibitors of Human alpha-Galactosidase at pH 4.5; Alpha-galactosidase A (Homo sapiens), P06280; purified enzyme, 4-MU-alpha-Gal fluorescence, pH 4.5; activity change, negative = inhibition, % at 105 µM; 230,000 tested, under 10 active; AID 1467, 2008;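 also: 0% = full activity with enzyme and -100% = basal without enzyme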
Target sequence (P06280 whole entry, looked up): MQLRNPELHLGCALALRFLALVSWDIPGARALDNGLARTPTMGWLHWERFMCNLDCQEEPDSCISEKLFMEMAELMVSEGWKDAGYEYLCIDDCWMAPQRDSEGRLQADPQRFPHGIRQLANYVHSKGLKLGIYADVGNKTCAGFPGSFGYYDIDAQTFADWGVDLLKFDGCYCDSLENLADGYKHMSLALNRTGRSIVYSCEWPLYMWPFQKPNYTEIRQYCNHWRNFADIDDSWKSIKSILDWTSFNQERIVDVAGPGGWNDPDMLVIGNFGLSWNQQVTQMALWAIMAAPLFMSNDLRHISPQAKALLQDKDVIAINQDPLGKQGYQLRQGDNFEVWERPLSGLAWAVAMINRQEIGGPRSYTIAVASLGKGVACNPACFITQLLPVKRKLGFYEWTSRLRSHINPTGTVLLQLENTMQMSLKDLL
12-hLO inh – qHTS Assay for Inhibitors of 12-hLO (12-human lipoxygenase). Polyunsaturated fatty acid lipoxygenase ALOX12 (Homo sapiens), P18054. purified 12-hLO, xylenol orange hydroperoxide absorbance. Potency, µM (series often up to 57.1 µM), without a hit: at the top dose activity change, negative = inhibition, usual class: inhibitors. 150,000 compounds, 0.12% hits. AID 1452, 2008; also: potency is read from the fitted curve at half-maximal effect; nearly all actives have a fitted effect of over 55% in size
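Lipoxygenase turnover measured by absorbance at 573 and 405 nm after Fe-XO development. Human 12hLO 150 nM, arachidonate 40 uM, pH 7.0 Hepes buffer with detergent; 15 min compound preincubation, 30 min reaction.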
* hit, by the source's call; ? = inconclusive; · = no result given; ! = not confirmed by another sample; [ ] = another dose, or the depositor's remark. Unless noted, calls follow the shape of the dose curve; as a rule, active = well fitted curve in the direction sought with a large enough effect; inconclusive = small, poorly fitted or top-dose-only effect, or another doubt; inactive = no such curve, though single readings can be large; an effect the other way counts as inactive or inconclusive. Unless noted, % is scaled to controls: 0 for no effect and ±100 for the full control effect.

SMILES	ALDH1A1 inh	GLA spleen mod	HPGD block	PNC inhibitor	GLA inh pH 4.5	12-hLO inh
O=C(NCCc1ccccc1)c1c(F)cccc1F	2%	6%	·	·	7	·
CSc1nc(N2CCOCC2)c2c(c1C#N)CCCCC2	22µM*	-4%	-14%	?	7	-2%
CNC(=S)N(Cc1cc2cc(OC)c(OC)cc2[nH]c1=O)C1CCCC1	?	2%	·	·	3	·
COC(=O)c1ccc(N2NC(=O)/C(=C/c3ccc(-c4ccc(Cl)c(C(=O)O)c4)o3)C2=O)cc1	8.9µM*	3%	·	·	12	·
O=S(=O)(c1cccs1)N1CCN(CC(O)COc2cccc(Br)c2)CC1 (stereo not given)	20µM*	8%	-2%	-15	3	-10%
N#CC(C#N)=C1C=CC=CN1/C(=C\c1ccco1)C(=O)c1ccccc1	-7%	2%	22µM*	-2	-18	-5%
CCN(CC)c1ccc(/C=N/n2nnnc2N)c(O)c1	?	-1%	?	-120*	-12	-8%
COc1ccc(C(=O)NCc2nnc(SCC(=O)N3CCc4ccccc43)n2Cc2ccccc2)cc1	?	0%	-17%	-100*	-7	-1%
O=C(O)/C=C\C(=O)Nc1ccc(N2CCN(c3cccc(Cl)c3)CC2)cc1	28µM*	1%	·	·	-22	·
COc1ccc(N2C(=O)CSC23C(=O)N2CCCc4cccc3c42)cc1 (stereo not given)	11µM*	-14%	-7%	-5	-3	-3%
CCCc1cc(=O)[nH]c(SCC(=O)CSc2nc(CCC)cc(=O)[nH]2)n1	14µM*	5%	-11%	-21	-12	-12%
O=c1[nH]c(/C=C/c2cccc3ccccc23)nc2ccccc12	-7%	5%	·	·	10	·
NNC(=O)[C@@H](O)[C@H](O)C(=O)NN	1%[13.5 µM]	·	0%	·	·	3%[11.4 µM]
CCN(CC)C1=NC=CC(c2ccccc2)=CC1C (stereo not given)	8%	0%	-4%	-21	-4	3%
CC(C)=CCC/C(C)=C\COc1c2ccoc2cc2oc(=O)ccc12	?	20%	?	·	-13	-2%
O=C1CS/C(=N/N=C/c2ccccc2)N1Cc1ccco1	11µM*	-21%	·	·	5	·
COc1ccc(-n2c(C)cc(C(=O)CCl)c2C)cc1	0.32µM*	3%	·	·	8	·
Cc1ccc(-n2nnnc2SCC(=O)N2c3ccccc3NC(=O)C2(C)C)cc1	-4%	11%	0%	-100*	0	-7%
COc1cccc(/C=N/Nc2cc(-n3nc(C)cc3-c3ccccc3)ncn2)c1O	18%	-1%	-11%	-100*	?	0%
Cn1cc(/C=N/NC(=O)COc2ccccc2[N+](=O)[O-])c2ccccc21	-19%	12%	-8%	?	-14	0%
Cn1c(N)c(C(=O)COC(=O)c2cncc(Br)c2)c(=O)n(C)c1=O	11µM*	1%	·	·	7	·
COC(=O)c1c(N)sc(Cc2ccccc2)c1C	?	4%	·	·	-1	·
CCCOc1ccccc1-c1nc2n[nH]nc2c(=O)[nH]1	20µM*!	-25%	8.9µM*	·	-5	-3%
COc1ccc(CNc2ccnc(-c3ccccc3OC)n2)c(OC)c1	-8%	0%	·	·	·	·
CC(=O)Nc1ccc(S(=O)(=O)N2CCN(CCC#N)CC2)cc1	-1%	-9%	0%	2	9	0%
SMILES	ALDH1A1 inh	GLA spleen mod	HPGD block	PNC inhibitor	GLA inh pH 4.5	12-hLO inh
CC(C)OC(=O)c1cc2c(OC[C@@H](O)CNC(C)(C)C)cccc2[nH]1	?	4%	-26%	·	-6	-1%
CC(C(=O)Nc1cccnc1)N1C(=O)C2C3C=CC(C3)C2C1=O (stereo not given)	20µM*	-4%	-16%	-1	5	5%
CCCCC#CC1C=CC(Oc2cc(OC)c(OC)c(OC)c2)C(CO)O1 (stereo not given)	-14%[13.5 µM]	-9%[17.5 µM]	·	·	·	·
CSc1nc(C)cc(Nc2ccc(O)c(CN3CCOCC3)c2)n1	2%[13.5 µM]	·	0%	·	·	-1%[11.4 µM]
O=C(Nc1ccccc1-c1nc2ccccc2[nH]1)c1ccc(S(=O)(=O)N2CCCCC2)cc1	41%	-6%	?	25	-1	8%
CC(C)(C)c1ccc(S(=O)(=O)CCc2ccccn2)cc1	7.1µM*	-1%	-14%	?	-6	5%
CCN(CCCNC(=O)CCNC(=O)Cn1ccc2ccccc2c1=O)c1ccccc1	?	3%	-26%	-94*	1	-3%
COc1cc(NS(=O)(=O)c2ccc(OC)c(C)c2C)c(OC)cc1Cl	?	-3%	-17%	-108*	-10	-10%
COc1ccccc1C(=O)NC(=S)N1CCCc2ccccc21	3.2µM*	6%	8.9µM*	-11	-5	-13%
O=c1cnc2cncnc2n1Cc1ccc(F)cc1	10µM*	1%	·	·	·	·
CCN(CC)S(=O)(=O)c1ccc(NC(=S)NC(=O)C(C)C)cc1	28µM*	10%	-16%	0	-3	-6%
Cc1cccc(CNc2ncncc2-c2cccnc2)c1	-6%	-17%	·	·	·	·
O=C(c1cc2cc(Br)ccc2oc1=O)N1CCN(c2ccccn2)CC1	2%	4%	-8%	1	7	1%
CC(C)=C1C(=O)NN(c2cccc(Cl)c2)C1=O	-1%	-10%	7.9µM*	-4	-10	-13%
O=C(NCc1ccccn1)c1cccc(NS(=O)(=O)c2cccc(F)c2)c1	14µM*	-14%	-16%	?	-1	2%
CC(=O)N1CCC[C@@]2(CCN(Cc3ccc(C#N)cc3)C2)C1	-13%	3%	-7%	·	·	2%
CSCC[C@H](NC(=O)[C@H](CC(C)C)NC(=O)[C@H](Cc1c[nH]c2ccccc12)NC(=O)[C@H](CCC(N)=O)NC(=O)[C@@H](NC(=O)[C@H](Cc1ccccc1)NC(=O)[C@H](CC(=O)O)NC(=O)[C@H](CCC(N)=O)NC(=O)[C@H](C)NC(=O)[C@H](CCCNC(=N)N)NC(=O)[C@H](CCCNC(=N)N)NC(=O)[C@H](CO)NC(=O)[C@H](CC(=O)O)NC(=O)[C@H](CC(C)C)NC(=O)[C@H](Cc1ccc(O)cc1)NC(=O)[C@H](CCCCN)NC(=O)[C@H](CO)NC(=O)[C@H](Cc1ccc(O)cc1)NC(=O)[C@H](CC(=O)O)NC(=O)[C@H](CO)NC(=O)[C@@H](NC(=O)[C@H](Cc1ccccc1)NC(=O)[C@@H](NC(=O)CNC(=O)[C@H](CCC(N)=O)NC(=O)[C@H](CO)NC(=O)[C@@H](N)Cc1cnc[nH]1)[C@@H](C)O)[C@@H](C)O)C(C)C)C(=O)N[C@@H](CC(N)=O)C(=O)N[C@H](C(=O)O)[C@@H](C)O	·	0%	·	·	·	·
C/C(=N\NS(=O)(=O)c1ccc(C)cc1)c1cc2ccccc2oc1=O	16µM*	6%	·	·	0[21.1 µM]	·
